Laboratory results published in ChEMBL document CHEMBL1961873, “Compounds: GSK PKIS; Assays: Nanosyn kinase panel” (2012).

Columns and labels:
[1] = target: Protein kinase C gamma type (Homo sapiens) (UniProt P05129); details: at 1 µM;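 also: each value is an averaged percent inhibition of the enzyme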
[2] = target: T1, Protein kinase C iota type (Homo sapiens) (UniProt P41743); details: at 0.1 µM
T1 sequence (whole entry): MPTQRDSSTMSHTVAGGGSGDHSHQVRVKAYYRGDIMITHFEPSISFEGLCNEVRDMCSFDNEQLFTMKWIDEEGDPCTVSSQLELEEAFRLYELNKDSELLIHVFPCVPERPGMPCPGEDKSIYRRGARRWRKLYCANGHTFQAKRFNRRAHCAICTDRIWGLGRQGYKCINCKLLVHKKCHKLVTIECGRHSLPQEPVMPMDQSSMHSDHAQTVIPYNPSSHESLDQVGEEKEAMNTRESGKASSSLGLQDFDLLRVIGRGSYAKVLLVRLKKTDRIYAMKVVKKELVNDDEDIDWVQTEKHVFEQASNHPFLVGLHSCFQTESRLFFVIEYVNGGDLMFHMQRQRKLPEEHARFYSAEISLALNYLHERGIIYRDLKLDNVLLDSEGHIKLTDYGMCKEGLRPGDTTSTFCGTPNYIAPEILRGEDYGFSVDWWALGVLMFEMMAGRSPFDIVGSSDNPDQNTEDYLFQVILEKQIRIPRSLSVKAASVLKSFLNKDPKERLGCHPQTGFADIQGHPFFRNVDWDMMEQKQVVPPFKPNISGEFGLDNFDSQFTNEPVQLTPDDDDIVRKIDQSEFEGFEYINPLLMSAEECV

[3] = target: T1, Protein kinase C iota type (Homo sapiens); details: at 1 µM
[4] = target: Protein kinase C theta type (Homo sapiens) (UniProt Q04759); details: at 0.1 µM
Chain of Protein kinase C theta type (Homo sapiens) (Q04759 whole entry, looked up): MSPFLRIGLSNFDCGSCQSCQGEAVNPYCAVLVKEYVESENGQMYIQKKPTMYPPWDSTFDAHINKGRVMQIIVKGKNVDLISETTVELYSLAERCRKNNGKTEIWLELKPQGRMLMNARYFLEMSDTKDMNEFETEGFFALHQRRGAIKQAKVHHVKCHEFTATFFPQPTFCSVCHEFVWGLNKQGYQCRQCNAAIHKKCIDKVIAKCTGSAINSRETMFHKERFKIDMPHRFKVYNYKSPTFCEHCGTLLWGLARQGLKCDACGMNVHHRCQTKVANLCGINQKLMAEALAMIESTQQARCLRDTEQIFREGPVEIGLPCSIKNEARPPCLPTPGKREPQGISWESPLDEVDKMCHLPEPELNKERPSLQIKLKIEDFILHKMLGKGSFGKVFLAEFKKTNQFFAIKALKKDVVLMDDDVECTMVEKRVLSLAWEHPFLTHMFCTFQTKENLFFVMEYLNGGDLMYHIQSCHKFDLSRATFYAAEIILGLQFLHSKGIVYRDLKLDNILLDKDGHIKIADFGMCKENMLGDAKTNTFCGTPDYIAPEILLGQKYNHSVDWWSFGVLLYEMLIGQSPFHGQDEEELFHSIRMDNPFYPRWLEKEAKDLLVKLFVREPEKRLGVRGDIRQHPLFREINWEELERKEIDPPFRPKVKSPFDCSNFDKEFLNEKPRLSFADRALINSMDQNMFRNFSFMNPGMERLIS

[5] = target: Protein kinase C theta type (Homo sapiens) (UniProt Q04759); details: at 1 µM
[6] = target: Protein kinase C beta type (Homo sapiens) (UniProt P05771); details: at 0.1 µM
Chain of Protein kinase C beta type (Homo sapiens) (P05771 2-671 limits assumed): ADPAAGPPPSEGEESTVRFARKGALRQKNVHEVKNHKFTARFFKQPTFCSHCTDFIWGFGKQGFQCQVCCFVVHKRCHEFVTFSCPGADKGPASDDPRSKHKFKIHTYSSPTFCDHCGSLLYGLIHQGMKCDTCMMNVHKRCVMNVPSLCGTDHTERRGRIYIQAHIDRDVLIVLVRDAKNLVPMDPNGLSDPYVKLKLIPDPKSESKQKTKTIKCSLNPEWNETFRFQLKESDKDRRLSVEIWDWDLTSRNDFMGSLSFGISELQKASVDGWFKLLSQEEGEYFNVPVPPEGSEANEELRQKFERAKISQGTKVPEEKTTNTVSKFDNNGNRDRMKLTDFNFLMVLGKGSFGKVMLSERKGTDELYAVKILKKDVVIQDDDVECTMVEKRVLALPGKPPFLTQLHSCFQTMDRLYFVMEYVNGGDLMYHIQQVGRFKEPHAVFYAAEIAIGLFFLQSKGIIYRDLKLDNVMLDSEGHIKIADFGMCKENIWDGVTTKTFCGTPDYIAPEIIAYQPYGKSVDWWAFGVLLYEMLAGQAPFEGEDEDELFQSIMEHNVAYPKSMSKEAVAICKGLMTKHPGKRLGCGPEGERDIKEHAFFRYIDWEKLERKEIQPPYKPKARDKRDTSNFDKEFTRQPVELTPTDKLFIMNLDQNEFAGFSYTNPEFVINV

[7] = target: Protein kinase C beta type (Homo sapiens) (UniProt P05771); details: at 1 µM
[8] = target: T2, Serine/threonine-protein kinase D1 (Homo sapiens) (UniProt Q15139); details: at 0.1 µM
T2 sequence (whole entry): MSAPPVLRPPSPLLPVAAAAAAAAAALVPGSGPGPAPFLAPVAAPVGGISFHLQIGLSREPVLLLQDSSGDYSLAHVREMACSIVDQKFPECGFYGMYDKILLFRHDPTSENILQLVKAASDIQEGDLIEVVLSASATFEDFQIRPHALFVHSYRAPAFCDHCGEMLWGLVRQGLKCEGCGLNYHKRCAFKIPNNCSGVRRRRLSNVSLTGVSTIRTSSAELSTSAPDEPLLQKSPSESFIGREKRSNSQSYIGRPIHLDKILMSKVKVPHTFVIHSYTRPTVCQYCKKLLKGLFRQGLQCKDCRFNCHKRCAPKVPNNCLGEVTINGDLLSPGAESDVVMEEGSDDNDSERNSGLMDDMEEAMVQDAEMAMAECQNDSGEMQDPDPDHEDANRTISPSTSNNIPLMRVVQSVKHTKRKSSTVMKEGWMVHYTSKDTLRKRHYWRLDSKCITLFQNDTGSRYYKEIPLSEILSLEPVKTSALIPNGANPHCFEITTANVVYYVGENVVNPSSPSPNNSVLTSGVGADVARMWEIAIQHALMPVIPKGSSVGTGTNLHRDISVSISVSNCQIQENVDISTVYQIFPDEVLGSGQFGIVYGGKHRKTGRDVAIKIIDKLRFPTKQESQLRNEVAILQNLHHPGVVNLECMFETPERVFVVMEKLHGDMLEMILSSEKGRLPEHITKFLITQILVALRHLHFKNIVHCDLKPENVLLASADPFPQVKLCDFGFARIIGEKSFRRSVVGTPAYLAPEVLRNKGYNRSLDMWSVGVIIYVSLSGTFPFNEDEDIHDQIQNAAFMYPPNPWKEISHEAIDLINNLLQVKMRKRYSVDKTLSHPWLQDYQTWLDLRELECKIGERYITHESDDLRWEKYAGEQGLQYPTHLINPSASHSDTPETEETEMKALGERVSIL

[9] = target: T2, Serine/threonine-protein kinase D1 (Homo sapiens); details: at 1 µM
[10] = target: T3, Serine/threonine-protein kinase D2 (Homo sapiens) (UniProt Q9BZL6); details: at 0.1 µM
T3 sequence (whole entry): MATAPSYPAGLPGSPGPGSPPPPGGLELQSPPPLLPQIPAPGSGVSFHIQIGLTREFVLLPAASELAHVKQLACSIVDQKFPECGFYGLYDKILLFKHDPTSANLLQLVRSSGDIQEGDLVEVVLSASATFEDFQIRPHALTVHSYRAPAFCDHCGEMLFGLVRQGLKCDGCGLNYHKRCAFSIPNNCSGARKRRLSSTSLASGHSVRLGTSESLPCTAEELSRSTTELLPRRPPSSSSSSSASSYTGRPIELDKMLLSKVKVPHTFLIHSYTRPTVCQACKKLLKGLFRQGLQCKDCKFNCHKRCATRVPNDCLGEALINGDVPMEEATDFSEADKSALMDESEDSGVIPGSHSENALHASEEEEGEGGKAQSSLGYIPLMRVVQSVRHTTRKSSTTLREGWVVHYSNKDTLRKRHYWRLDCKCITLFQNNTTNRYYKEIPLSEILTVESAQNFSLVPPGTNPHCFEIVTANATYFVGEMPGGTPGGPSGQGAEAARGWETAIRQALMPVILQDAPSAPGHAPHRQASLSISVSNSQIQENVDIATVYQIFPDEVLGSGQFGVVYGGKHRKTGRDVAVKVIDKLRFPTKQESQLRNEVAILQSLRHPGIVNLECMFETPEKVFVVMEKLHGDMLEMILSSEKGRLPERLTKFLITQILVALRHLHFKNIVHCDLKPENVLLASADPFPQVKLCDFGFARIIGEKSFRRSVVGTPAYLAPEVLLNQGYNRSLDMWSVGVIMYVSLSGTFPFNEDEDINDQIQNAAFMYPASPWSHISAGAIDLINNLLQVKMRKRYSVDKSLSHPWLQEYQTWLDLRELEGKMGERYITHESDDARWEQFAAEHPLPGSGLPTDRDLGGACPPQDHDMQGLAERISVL

[11] = target: T3, Serine/threonine-protein kinase D2 (Homo sapiens); details: at 1 µM
[12] = target: T4, Serine/threonine-protein kinase D3 (Homo sapiens) (UniProt O94806); details: at 0.1 µM
T4 sequence (whole entry): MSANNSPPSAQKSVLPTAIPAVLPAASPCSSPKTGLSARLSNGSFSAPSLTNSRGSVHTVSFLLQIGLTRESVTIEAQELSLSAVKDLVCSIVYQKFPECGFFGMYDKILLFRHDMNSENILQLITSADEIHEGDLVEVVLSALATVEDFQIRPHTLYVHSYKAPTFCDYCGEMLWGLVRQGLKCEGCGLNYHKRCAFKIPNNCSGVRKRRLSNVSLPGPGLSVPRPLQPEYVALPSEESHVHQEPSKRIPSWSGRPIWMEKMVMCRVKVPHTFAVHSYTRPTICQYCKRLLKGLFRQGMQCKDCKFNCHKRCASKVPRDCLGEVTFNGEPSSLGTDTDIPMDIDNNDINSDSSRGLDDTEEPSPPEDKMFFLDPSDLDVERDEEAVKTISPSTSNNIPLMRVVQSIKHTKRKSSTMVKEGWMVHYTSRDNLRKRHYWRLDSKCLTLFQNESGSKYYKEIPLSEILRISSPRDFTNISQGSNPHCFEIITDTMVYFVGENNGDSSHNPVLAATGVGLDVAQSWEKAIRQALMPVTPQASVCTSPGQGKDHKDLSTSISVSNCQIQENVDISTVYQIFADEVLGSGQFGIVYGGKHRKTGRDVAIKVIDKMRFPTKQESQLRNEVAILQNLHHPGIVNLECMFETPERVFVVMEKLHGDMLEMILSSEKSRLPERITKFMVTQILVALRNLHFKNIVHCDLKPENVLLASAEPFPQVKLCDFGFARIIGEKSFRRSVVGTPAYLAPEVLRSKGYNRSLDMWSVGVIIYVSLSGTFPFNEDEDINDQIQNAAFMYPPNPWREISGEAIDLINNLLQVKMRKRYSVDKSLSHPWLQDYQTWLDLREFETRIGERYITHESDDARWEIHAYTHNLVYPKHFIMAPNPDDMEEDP

[13] = target: T4, Serine/threonine-protein kinase D3 (Homo sapiens); details: at 1 µM
[14] = target: T5, cGMP-dependent protein kinase 1 (Homo sapiens) (UniProt Q13976); details: at 0.1 µM
T5 sequence (whole entry): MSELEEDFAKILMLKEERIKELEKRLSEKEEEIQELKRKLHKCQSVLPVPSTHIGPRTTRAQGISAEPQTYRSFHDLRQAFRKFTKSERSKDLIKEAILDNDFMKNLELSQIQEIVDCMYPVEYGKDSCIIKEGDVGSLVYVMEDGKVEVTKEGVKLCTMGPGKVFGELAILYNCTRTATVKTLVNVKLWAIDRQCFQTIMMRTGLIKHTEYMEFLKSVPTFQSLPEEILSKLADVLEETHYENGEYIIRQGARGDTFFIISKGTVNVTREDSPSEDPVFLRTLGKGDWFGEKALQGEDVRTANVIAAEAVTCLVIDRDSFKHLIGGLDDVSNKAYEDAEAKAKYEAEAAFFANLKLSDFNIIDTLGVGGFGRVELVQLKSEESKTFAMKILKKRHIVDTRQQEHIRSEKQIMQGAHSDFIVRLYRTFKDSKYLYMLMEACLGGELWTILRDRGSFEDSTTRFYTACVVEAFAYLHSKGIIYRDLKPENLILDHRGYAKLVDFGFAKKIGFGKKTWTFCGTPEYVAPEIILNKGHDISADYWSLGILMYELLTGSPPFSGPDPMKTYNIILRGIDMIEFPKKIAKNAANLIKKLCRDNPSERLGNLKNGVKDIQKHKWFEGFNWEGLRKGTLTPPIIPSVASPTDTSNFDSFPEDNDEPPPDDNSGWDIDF

[15] = target: T5, cGMP-dependent protein kinase 1 (Homo sapiens); details: at 1 µM
[16] = target: T6, cGMP-dependent protein kinase 2 (Homo sapiens) (UniProt Q13237); details: at 0.1 µM
T6 sequence (whole entry): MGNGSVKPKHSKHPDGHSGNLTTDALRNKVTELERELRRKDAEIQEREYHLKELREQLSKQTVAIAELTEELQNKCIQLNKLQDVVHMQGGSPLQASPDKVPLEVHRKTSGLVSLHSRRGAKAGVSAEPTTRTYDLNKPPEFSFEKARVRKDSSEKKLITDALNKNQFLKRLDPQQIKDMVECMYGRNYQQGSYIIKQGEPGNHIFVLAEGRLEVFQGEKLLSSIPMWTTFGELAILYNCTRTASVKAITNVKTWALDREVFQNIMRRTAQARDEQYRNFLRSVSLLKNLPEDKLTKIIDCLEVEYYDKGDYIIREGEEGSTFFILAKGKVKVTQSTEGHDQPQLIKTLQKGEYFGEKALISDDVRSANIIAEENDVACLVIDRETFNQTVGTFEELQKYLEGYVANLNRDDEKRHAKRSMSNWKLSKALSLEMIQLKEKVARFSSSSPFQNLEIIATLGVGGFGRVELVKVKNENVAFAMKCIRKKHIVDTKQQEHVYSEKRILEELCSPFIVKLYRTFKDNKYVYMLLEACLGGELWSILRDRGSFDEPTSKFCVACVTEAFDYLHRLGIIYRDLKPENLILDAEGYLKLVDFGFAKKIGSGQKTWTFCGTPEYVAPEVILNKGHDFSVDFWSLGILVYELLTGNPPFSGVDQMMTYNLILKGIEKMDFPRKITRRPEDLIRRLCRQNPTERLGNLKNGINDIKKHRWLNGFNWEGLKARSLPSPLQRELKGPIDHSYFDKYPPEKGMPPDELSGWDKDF

[17] = target: T6, cGMP-dependent protein kinase 2 (Homo sapiens); details: at 1 µM
[18] = target: T7, cAMP-dependent protein kinase catalytic subunit PRKX (Homo sapiens) (UniProt P51817); details: at 0.1 µM
T7 sequence (whole entry): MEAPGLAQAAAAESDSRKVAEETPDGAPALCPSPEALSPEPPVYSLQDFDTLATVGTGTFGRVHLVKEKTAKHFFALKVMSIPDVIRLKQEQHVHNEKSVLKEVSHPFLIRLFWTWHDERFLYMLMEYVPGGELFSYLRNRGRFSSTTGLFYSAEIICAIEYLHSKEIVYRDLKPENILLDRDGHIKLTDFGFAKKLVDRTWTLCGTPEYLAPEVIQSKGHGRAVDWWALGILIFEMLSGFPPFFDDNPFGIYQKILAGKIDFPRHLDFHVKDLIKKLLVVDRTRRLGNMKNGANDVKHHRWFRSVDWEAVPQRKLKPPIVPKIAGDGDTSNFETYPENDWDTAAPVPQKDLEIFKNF

[19] = target: T7, cAMP-dependent protein kinase catalytic subunit PRKX (Homo sapiens); details: at 1 µM
[20] = target: Rho-associated protein kinase 1 (Homo sapiens) (UniProt Q13464); details: at 0.1 µM;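 also: values are mean percent inhibition of ROCK1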
Chain of Rho-associated protein kinase 1 (Homo sapiens) (Q13464 2-1354 limits assumed): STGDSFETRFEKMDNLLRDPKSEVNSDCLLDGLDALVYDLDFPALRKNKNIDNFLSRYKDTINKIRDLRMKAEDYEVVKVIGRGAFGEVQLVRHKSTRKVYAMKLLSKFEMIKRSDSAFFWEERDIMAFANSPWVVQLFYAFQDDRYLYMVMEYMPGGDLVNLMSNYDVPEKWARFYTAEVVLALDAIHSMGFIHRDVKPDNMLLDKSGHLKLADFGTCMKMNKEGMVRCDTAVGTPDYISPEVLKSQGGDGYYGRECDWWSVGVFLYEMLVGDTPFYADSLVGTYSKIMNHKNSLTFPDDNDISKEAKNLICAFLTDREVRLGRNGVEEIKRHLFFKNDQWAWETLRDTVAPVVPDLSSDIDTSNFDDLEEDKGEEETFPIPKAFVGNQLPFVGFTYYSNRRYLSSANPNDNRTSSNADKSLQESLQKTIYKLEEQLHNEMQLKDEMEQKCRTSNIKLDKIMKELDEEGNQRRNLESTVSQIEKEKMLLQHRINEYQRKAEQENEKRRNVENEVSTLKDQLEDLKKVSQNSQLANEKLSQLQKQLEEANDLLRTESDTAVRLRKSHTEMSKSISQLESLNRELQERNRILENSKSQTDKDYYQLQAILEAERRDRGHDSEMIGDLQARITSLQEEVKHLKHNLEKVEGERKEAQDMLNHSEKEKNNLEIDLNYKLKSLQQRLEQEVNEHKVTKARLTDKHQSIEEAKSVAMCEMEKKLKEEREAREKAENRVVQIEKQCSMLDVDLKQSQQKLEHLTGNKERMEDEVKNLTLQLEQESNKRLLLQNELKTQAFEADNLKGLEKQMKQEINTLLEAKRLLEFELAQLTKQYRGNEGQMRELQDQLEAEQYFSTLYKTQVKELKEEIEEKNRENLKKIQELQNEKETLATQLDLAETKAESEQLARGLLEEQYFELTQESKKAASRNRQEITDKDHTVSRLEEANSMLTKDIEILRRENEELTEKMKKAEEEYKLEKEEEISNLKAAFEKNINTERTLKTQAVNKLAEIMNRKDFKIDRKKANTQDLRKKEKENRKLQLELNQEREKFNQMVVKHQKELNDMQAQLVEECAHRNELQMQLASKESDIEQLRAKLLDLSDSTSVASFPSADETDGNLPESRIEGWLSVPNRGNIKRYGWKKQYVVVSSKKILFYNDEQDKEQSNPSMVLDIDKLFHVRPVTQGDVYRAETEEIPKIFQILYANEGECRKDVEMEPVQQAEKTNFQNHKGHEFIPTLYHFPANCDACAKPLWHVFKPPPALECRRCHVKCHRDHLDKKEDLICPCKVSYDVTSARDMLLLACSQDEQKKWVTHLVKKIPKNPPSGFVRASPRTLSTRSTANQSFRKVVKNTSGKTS

Compound	inhibition [1] [%]	inhibition [2] [%]	inhibition [3] [%]	inhibition [4] [%]	inhibition [5] [%]	inhibition [6] [%]	inhibition [7] [%]	inhibition [8] [%]	inhibition [9] [%]	inhibition [10] [%]	inhibition [11] [%]	inhibition [12] [%]	inhibition [13] [%]	inhibition [14] [%]	inhibition [15] [%]	inhibition [16] [%]	inhibition [17] [%]	inhibition [18] [%]	inhibition [19] [%]	inhibition [20] [%]
CCS(=O)(=O)c1ccc(OC)c(Nc2nccc(N(C)c3ccc4c(C)n[nH]c4c3)n2)c1	3.15	2.77	2.66	2.68	2.9	1.61	2.71	4.99	6.33	4.18	3.25	4.79	4.86	4.43	2.44	2.68	3.13	2.11	2.47	1.77
Cc1ccc2c(-c3ccnc(Nc4cccc(C(F)(F)F)c4)n3)c(-c3ccccc3)nn2n1	5.36	1.34	1.37	2.13	3.7	1.37	5	7.68	39.8	12.8	56.8	11.6	51.5	3.11	5.07	3.26	4.35	2.65	2.54	3.08
COc1cc2ncn(-c3cc(OCc4ccccc4S(C)(=O)=O)c(C#N)s3)c2cc1OC	6.46	2.06	3.79	2.44	3.61	1.55	4.05	2.92	5.45	3.97	4.79	4.75	5.43	4.3	5.27	3.46	5.2	1.34	2.89	3.62
Cc1ccc2c(c1)/C(=N/Nc1ccc(S(N)(=O)=O)cc1)C(=O)N2	-1.54	-1.59	0.19	-0.6	-1.65	0.19	0.09	0.96	1.76	1.62	1.97	0.87	1.79	0.26	0.41	0.36	3.82	-1.58	-2.35	0.97
